# PubChem BioAssay AID504895 (National Center for Advancing Translational Sciences (NCATS), 2011)
# Inconclusive results are not listed. Where a call stands in place of a potency, no number is given. Calls of active or inactive are those of the source. The call rests on the fitted dose curve; in most records, active means well fitted curve in the direction sought with a large enough effect; inconclusive means small, poorly fitted or top-dose-only effect, or another doubt; inactive means no such curve, though single readings can be large or run the other way.
# Target: Protein phosphatase EYA2 (Homo sapiens) (UniProt O00167)
# Sequence (O00167 whole entry, looked up): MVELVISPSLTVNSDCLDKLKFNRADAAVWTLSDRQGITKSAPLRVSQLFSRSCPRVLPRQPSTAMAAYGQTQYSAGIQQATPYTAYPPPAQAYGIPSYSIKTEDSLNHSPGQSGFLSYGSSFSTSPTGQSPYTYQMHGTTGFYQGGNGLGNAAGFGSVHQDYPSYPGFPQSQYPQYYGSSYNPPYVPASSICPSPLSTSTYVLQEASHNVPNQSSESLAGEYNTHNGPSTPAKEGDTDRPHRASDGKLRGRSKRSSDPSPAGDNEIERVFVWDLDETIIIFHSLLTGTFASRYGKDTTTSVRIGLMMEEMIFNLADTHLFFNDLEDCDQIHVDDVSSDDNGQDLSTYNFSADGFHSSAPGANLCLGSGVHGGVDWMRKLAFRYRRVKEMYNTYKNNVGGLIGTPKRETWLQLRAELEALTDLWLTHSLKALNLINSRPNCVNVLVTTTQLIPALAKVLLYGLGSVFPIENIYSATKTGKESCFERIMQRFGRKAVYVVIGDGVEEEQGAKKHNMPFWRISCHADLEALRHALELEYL
# Test: Inhibitors of Eya2ED: Hit Confirmation in Primary Screen
# Settings: Recombinant Eya2ED, OMFP fluorescence phosphatase assay; series mostly up to 76.9 µM
# Procedure, shortened: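 Eya2 (dispensed at 0.2 uM) was preincubated 10 min at ambient with compound in 50 mM HEPES pH 7.5, 50 mM NaCl, 5 uM MgCl2, 0.05% BSA, 1 mM DTT. OMFP (dispensed at 50 uM) was then added, and fluorescence (ex 485/em 525 nm) was read after 10 min. Retested as 12-point titrations; EGTA control.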
row,SMILES,Potency
1,COC(=O)C1OC(OC2CC[C@]3(C)C(CC[C@@]4(C)[C@@H]3CC=C3[C@@H]5CC(C)(C)CC[C@]5(C(=O)OC5OC(CO)C(O)C(O)C5O)CC[C@]34C)C2(C)C)C(O)C(O)C1O[C@H]1OCC(O)C(O)C1O (stereo partly drawn),inactive
2,NC(=O)Nc1ccc(C(=O)OCC(=O)NC2CCCCC2)cc1,inactive
3,COC(=O)C1=C(C)Nc2ncnn2C1c1ccco1 (stereo not drawn),inactive
4,COc1ccc(CC(=O)Nc2cccnc2)cc1,inactive
5,CC1CN(S(=O)(=O)c2ccc(C(=O)Nc3nnc(-c4ccco4)o3)cc2)CC(C)O1 (stereo not drawn),inactive
6,O=C1/C(=C/c2cccs2)N=C(c2cccs2)N1Nc1ccccc1,inactive
7,Cc1ccc(NC(=O)c2sc(N)nc2-c2ccc([N+](=O)[O-])cc2)cc1C,inactive
8,Cc1c(NC(=O)C(C)OC(=O)CCC2CCCC2)c(=O)n(-c2ccccc2)n1C (stereo not drawn),inactive
9,Cc1ccc2occ(/C=N/NC(=O)[C@@H](N)Cc3ccccc3)c(=O)c2c1,inactive
10,COc1ccc(CCc2nc(C)ccc2O)cc1,inactive
11,COc1cc(C(=O)Nc2ccc(NC(=O)c3ccccc3Cl)nc2)cc(OC)c1OC,inactive
12,Cc1nnc(SC(C)C(=O)Nc2ccc3ccccc3c2)[nH]c1=O (stereo not drawn),inactive
13,CC(=O)c1c(C)[nH]c(C(=O)COC(=O)COc2ccccc2)c1C,inactive
14,Cn1c(N)c(C(=O)CSc2nnc(C3CC3)n2-c2ccccc2)c(=O)[nH]c1=O,inactive
15,O=C(Cc1coc2cc(O)ccc12)NNC(=O)c1ccc(Br)s1,inactive
16,Cc1ccc(C(=O)NCc2ccc(Cl)cc2)o1,inactive
17,COc1ccc2c(c1)[C@H]1[C@H](CO2)[C@H](c2ccccc2)[C@]2(C)C(=O)Nc3ccc(F)cc3C(=O)N12,inactive
18,Cc1onc(-c2ccccc2Cl)c1C(=O)OCC(=O)N1CCC(C)CC1,inactive
19,CC1(c2ccccc2Cl)NC(=O)N(CC(=O)N2CCc3ccccc3C2)C1=O (stereo not drawn),inactive
20,O=C(COC(=O)c1cc(Cl)ccc1Cl)NC1CCCC1,inactive
21,Cc1ccc(N(CC(=O)N2CCOCC2)S(C)(=O)=O)cc1Cl,inactive
22,O=C(CSc1c2c(nc3cc(Cl)ccc13)CCCC2)NCc1ccco1,inactive
23,CC[C@]12c3[nH]c4ccccc4c3CCN1C(=O)C(CC(=O)NCCc1ccccn1)C[C@@H]2C(=O)N1CCN(C(=O)c2ccco2)CC1 (stereo partly drawn),inactive
24,CCOc1ccc(NC(=O)COC(=O)CN2CCCCCC2=O)cc1,inactive
25,CC(C)(C)C(=O)Nc1nc(=S)ss1,inactive
26,CCCOc1ccc(C(=O)OCC(=O)c2c(N)n(C)c(=O)n(C)c2=O)cc1OC,inactive
27,O=C(CCc1nc2ccccc2s1)NCc1ccccc1F,inactive

row,SMILES,Potency
1,O=C(NC(=S)Nc1ccccc1N1CCCCC1)c1ccc(F)cc1Cl,inactive
2,CC(=O)c1ccc(NC(=O)C2(c3ccccc3)CC2(Cl)Cl)cc1 (stereo not drawn),inactive
3,Cc1cccn2c(=O)nc(SCC(=O)NCc3ccc(F)cc3)nc12,inactive
4,Cc1ccc(S(=O)(=O)NNC(=S)NCCc2ccccc2)cc1,inactive
5,O=C(CC1(CC(=O)N2CCOCC2)CCCC1)Nc1ccccc1,inactive
6,Cn1cccc1CC(=O)NNC(=S)NC(=O)c1ccc(F)cc1,inactive
7,Cc1cc(C(=O)Nc2ccc(N3CCCCC3)cc2)no1,inactive
8,COc1ccc(C(=O)NCCSCc2ccccc2C)cc1,inactive
9,CCCc1nnc(SCc2ccc(C(=O)OC)o2)n1N,inactive
10,CC(NC(=O)COC(=O)C1CC1C)c1cccc(Cl)c1 (stereo not drawn),inactive
11,COc1ccccc1OCCCCOc1ccccc1F,inactive
12,O=C(NC1CCN(Cc2ccccc2)CC1)c1cccc(S(=O)(=O)Nc2ccc(SC(F)F)cc2)c1,inactive
13,O=C(COC(=O)c1cc(S(=O)(=O)N2CCCC2)ccc1O)Nc1ccccc1Br,inactive
14,Cc1nn(C)c(C)c1NC(=O)Nc1ccc(Cl)c(Cl)c1,inactive
15,COc1ccc(NC(=O)CSc2nc3[nH]c(=O)[nH]c(=O)c3s2)cc1OC,inactive
16,O=C(CCCN=C1NS(=O)(=O)c2ccccc21)OCc1ccc(F)cc1,inactive
17,Cc1c(NS(=O)(=O)c2ccc(N)cc2)c(=O)n(-c2ccccc2)n1C,inactive
18,COc1ccc(Cl)cc1CSc1ncn[nH]1,inactive
19,CC(NC(=S)NNS(=O)(=O)c1ccc(C(C)(C)C)cc1)c1ccccc1 (stereo not drawn),inactive
20,COc1ccc(CCNC(=O)CCSc2nc(-c3ccco3)cc(C(F)(F)F)n2)cc1OC,inactive
21,CCOc1cc(C)c(Cl)cc1S(=O)(=O)NCc1ccco1,inactive
22,Cc1ccc(NC(=O)CC2C(=O)NC3CCCCC3N2C(=O)c2ccc(F)cc2)cc1C (stereo not drawn),inactive
23,C#CCOCCOCCOCCNc1nc(N2CCN(C(=O)CCCCCCCCCCNC(=O)[C@H](CCCCN)n3cc(C)nn3)CC2)nc(N2CCN(C(=O)CCCCCCCCCCNC(=O)[C@H](CCCN=C(N)N)n3cc(C[C@@H](C)CC)nn3)CC2)n1,18.4 µM (active)
24,COc1ccc(-c2nnn(-c3cc(Cl)cc(Cl)c3)c2N)cc1,inactive
25,O=C(COC(=O)c1cccnc1Cl)Nc1cc(S(=O)(=O)N2CCCCCC2)ccc1Cl,inactive
26,CN(CCCC(=O)N1CCN(c2ncccn2)CC1)S(=O)(=O)c1ccc(F)cc1,inactive
